Values joined by “and” are separate entries in the source; they are usually repeats but may differ in a detail not shown here. Equal entries are not always repeated. About 83,000 compounds went through this panel and 20% of them were active in at least one assay; those are over-represented in the sample as a whole.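 Cell lines were cultured in 96-well plates, exposed to a single compound concentration, and assessed for percent growth 48 hours later.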 Active and inactive are the calls of the source. The calls were made as follows: active = growth percent below 10; inactive = the rest.
Assays:
Test in all cases: NCI-60 one-dose screen, 48 h (100 = growth as untreated, 0 = no growth, -100 = all killed)
Conditions in all cases: 10 µM unless noted
DU-145 prostate = tested on: DU-145 prostate
K-562 leukemia = tested on: K-562 leukemia
MALME-3M melanoma = tested on: MALME-3M melanoma
MDA-MB-231 breast = tested on: MDA-MB-231 breast
RXF 393 renal = tested on: RXF 393 renal
SF-268 CNS = tested on: SF-268 CNS
SF-295 CNS = tested on: SF-295 CNS
SF-539 CNS = tested on: SF-539 CNS
UACC-257 melanoma = tested on: UACC-257 melanoma
M14 melanoma = tested on: M14 melanoma

Measured: growth

[2H]C([2H])([2H])Oc1cc(F)ccc1/C=C/C(=O)/C=C(/C=C/c1ccc(F)cc1OC([2H])([2H])[2H])OB(F)F
inactive: DU-145 prostate 30.5% | K-562 leukemia 18% | MALME-3M melanoma 33.1% | MDA-MB-231 breast 53% | SF-268 CNS 56.7% | SF-295 CNS 59.5% | SF-539 CNS 93.2% | UACC-257 melanoma 48.9%
active: RXF 393 renal 1.06% | M14 melanoma 8.14%

CCOC(=O)CCCn1c(-c2ccccc2)cc(-c2ccccc2)c(C#N)c1=O
inactive: DU-145 prostate 97.1% | K-562 leukemia 81.8% | MALME-3M melanoma 108% | MDA-MB-231 breast 86.8% | RXF 393 renal 79.2% | SF-268 CNS 88.4% | SF-295 CNS 69.2% | SF-539 CNS 81.5% | UACC-257 melanoma 90.5% | M14 melanoma 86.8%

COc1cc(F)c(/C=C/c2cc(/C=C/c3cc(OC)c(OC)cc3F)n(-c3cc(F)cc(F)c3)n2)cc1OC
inactive: DU-145 prostate 43.1% | K-562 leukemia 20.3% | MDA-MB-231 breast 54.9% | RXF 393 renal 85.6% | SF-268 CNS 34% | SF-295 CNS 54.2% | SF-539 CNS 83.4% | UACC-257 melanoma 24%
active: MALME-3M melanoma -6.11% | M14 melanoma -19.5%

O=C(NCc1ccc(Cn2c(=O)sn(-c3ccc(Cl)cc3)c2=O)cc1)OCc1ccc2c(Cl)cc(Cl)c(O)c2n1
inactive: DU-145 prostate 44.8% | K-562 leukemia 29.8% | MALME-3M melanoma 78.3% | MDA-MB-231 breast 72% | RXF 393 renal 25.8% | SF-268 CNS 54.6% | SF-295 CNS 18.2% | SF-539 CNS 42.5% | UACC-257 melanoma 78.1% | M14 melanoma 50.5%

COc1ccc(Cl)cc1Nc1nc(C(F)(F)F)ccc1C(=O)N/N=C/c1ccc(N(C)C)cc1
inactive: DU-145 prostate 117% | K-562 leukemia 122% | MALME-3M melanoma 92.2% | MDA-MB-231 breast 72.9% | RXF 393 renal 75.6% | SF-268 CNS 107% | SF-295 CNS 154% | SF-539 CNS 115% | UACC-257 melanoma 110% | M14 melanoma 81.3%

COc1ccc(S(=O)(=O)Nc2cc(Sc3cccc4cccnc34)c(O)c3ccccc23)cc1
inactive: DU-145 prostate 19.5% | MDA-MB-231 breast 25% | RXF 393 renal 18.8% | SF-268 CNS 11.3% | SF-295 CNS 22.3%
active: K-562 leukemia -7.46% | MALME-3M melanoma 6.25% | SF-539 CNS -6.48% | UACC-257 melanoma -17% | M14 melanoma -13.4%

COc1ccc(/C=C2\COc3ccc(O)c(O)c3C2=O)c(OC)c1OC
active: K-562 leukemia 9.86% | MDA-MB-231 breast -2.18% | SF-539 CNS -9.26%
inactive: DU-145 prostate 13.9% | MALME-3M melanoma 24.2% | RXF 393 renal 50.8% | SF-268 CNS 48% | SF-295 CNS 91.7% | UACC-257 melanoma 45.6% | M14 melanoma 38.4%

COc1ccc(-c2nnc3n(C)c(=O)c4ccccc4n23)cc1O
active: K-562 leukemia 9.1% | RXF 393 renal -11.7% | SF-539 CNS -3.83% | M14 melanoma 3.13%
inactive: DU-145 prostate 27.1% | MALME-3M melanoma 70.8% | MDA-MB-231 breast 36.4% | SF-268 CNS 54.1% | SF-295 CNS 11.6% | UACC-257 melanoma 49.8%

CC(=O)OC[C@]12CCC(C)(C)C=C1[C@H]1CC[C@@H]3[C@@]4(C)CCCNC(C)(C)[C@@H]4CC[C@@]3(C)[C@]1(C)CC2
inactive: DU-145 prostate 87.4% | K-562 leukemia 14.2% | MALME-3M melanoma 41.9% | MDA-MB-231 breast 82.1% | RXF 393 renal 89.2% | SF-268 CNS 81.2% | SF-295 CNS 100% | SF-539 CNS 95.2% | UACC-257 melanoma 31.9% | M14 melanoma 64.8%

O=C([C@H]1C[C@H]1c1ccc(S(F)(F)(F)(F)F)cc1)N1CCN(c2cc(Cl)ccc2C(F)(F)F)CC1
inactive: DU-145 prostate 104% | K-562 leukemia 74.2% | MALME-3M melanoma 89.7% | MDA-MB-231 breast 97.2% | RXF 393 renal 91.8% | SF-268 CNS 90.2% | SF-295 CNS 92.6% | SF-539 CNS 107% | UACC-257 melanoma 94.9% | M14 melanoma 90.7%

CC12CCC(C(=O)CC1=O)C2(C)C (stereo not given)
inactive: DU-145 prostate 110% and 108% | K-562 leukemia 102% and 84.9% | MALME-3M melanoma 105% and 87.4% | MDA-MB-231 breast 111% and 105% | RXF 393 renal 106% | SF-268 CNS 99.2% and 100% | SF-295 CNS 100% | SF-539 CNS 107% and 112% | UACC-257 melanoma 103% and 91.7% | M14 melanoma 102% and 101%

O=C(NCCCN1CCCCC1)c1ccc(-c2nc3ccc4[nH]ncc4c3c3c2CCCC3)cc1
inactive: DU-145 prostate 51.3% | K-562 leukemia 16.7% | MALME-3M melanoma 70.8% | MDA-MB-231 breast 54.9% | RXF 393 renal 28.5% | SF-268 CNS 54.2% | SF-295 CNS 55.3% | SF-539 CNS 43.8% | UACC-257 melanoma 97.2% | M14 melanoma 57.3%

COc1cc(CNC(=O)CCCC/C=C/C(C)C)ccc1OCc1cn(-c2ccc([N+](=O)[O-])cc2)nn1
inactive: DU-145 prostate 105% | K-562 leukemia 74.5% | MALME-3M melanoma 98.4% | MDA-MB-231 breast 75.3% | RXF 393 renal 99.7% | SF-268 CNS 86.1% | SF-295 CNS 89% | SF-539 CNS 104% | UACC-257 melanoma 82.6% | M14 melanoma 89.7%

Cc1c(O)c(O)cc2c3c(oc12)CC(c1ccc2c(c1)OCO2)CC3=O (stereo not given)
inactive: DU-145 prostate 97.7% | K-562 leukemia 82.1% | MALME-3M melanoma 105% | MDA-MB-231 breast 76.9% | RXF 393 renal 115% | SF-268 CNS 83.3% | SF-295 CNS 106% | SF-539 CNS 81.8% | UACC-257 melanoma 94.7% | M14 melanoma 84%

COc1cc(NC2CCCCC2O)c2nc(-c3ccc(Cl)cc3)ccc2c1 (stereo not given)
inactive: DU-145 prostate 95.3% and 95% | K-562 leukemia 44.8% | MALME-3M melanoma 72.5% and 124% | MDA-MB-231 breast 44.6% and 78.1% | RXF 393 renal 39.3% and 67.9% | SF-268 CNS 77.5% and 84% | SF-295 CNS 51.5% and 54.3% | SF-539 CNS 105% and 93.9% | UACC-257 melanoma 101% and 105% | M14 melanoma 45.8% and 79.9%

[2H]C([2H])([2H])Oc1cccc(/C=C/C(=O)/C=C(/C=C/c2cccc(OC([2H])([2H])[2H])c2OC([2H])([2H])[2H])OB(F)F)c1OC([2H])([2H])[2H]
inactive: DU-145 prostate 88.3% | K-562 leukemia 65.2% | MALME-3M melanoma 75.9% | MDA-MB-231 breast 88% | RXF 393 renal 121% | SF-268 CNS 98% | SF-295 CNS 103% | SF-539 CNS 92.2% | UACC-257 melanoma 64.5% | M14 melanoma 92.8%

CCOC(=O)c1c(-c2ccc(OC)cc2)c(C#N)c2c(C#N)c(N)nn2c1N
inactive: DU-145 prostate 56.1% | MALME-3M melanoma 30.8% | MDA-MB-231 breast 28.4% | RXF 393 renal 59.7% | SF-268 CNS 40.2% | SF-295 CNS 28.2% | SF-539 CNS 25.1% | UACC-257 melanoma 49.9% | M14 melanoma 34.2%
active: K-562 leukemia 5.64%

OB(O)c1ccsc1-c1nc2ccc3[nH]ncc3c2c2c1CCCC2
inactive: DU-145 prostate 47.3% | K-562 leukemia 55.9% | MALME-3M melanoma 77.9% | MDA-MB-231 breast 70.3% | RXF 393 renal 19.2% | SF-268 CNS 58.9% | SF-295 CNS 69.6% | SF-539 CNS 45.2% | UACC-257 melanoma 85.5% | M14 melanoma 41.4%

CN1CCN(Cc2ccc(NC(=O)c3cccc(C#Cc4c(N)ncc5ccc(F)cc45)c3)cc2C(F)(F)F)CC1
active: DU-145 prostate -89.9% | K-562 leukemia -29.5% | MALME-3M melanoma -54.5% | MDA-MB-231 breast -79% | RXF 393 renal -89.6% | SF-268 CNS -45.8% | SF-295 CNS -65.4% | SF-539 CNS -94.5% | UACC-257 melanoma -62.5% | M14 melanoma -71%

CN1CCCc2cc(/C=C3\SC(=S)N(C(Cc4ccc(O)cc4)C(=O)O)C3=O)ccc21 (stereo not given)
inactive: DU-145 prostate 104% | K-562 leukemia 91.3% | MALME-3M melanoma 88.9% | MDA-MB-231 breast 96.1% | RXF 393 renal 99.4% | SF-268 CNS 97.2% | SF-295 CNS 98.2% | SF-539 CNS 102% | UACC-257 melanoma 99.6% | M14 melanoma 101%

O=C(CN1C(=O)S/C(=C\C(Cl)=C\c2ccccc2)C1=O)NC1C=CS(=O)(=O)C1 (stereo not given)
inactive: DU-145 prostate 24.8% | MDA-MB-231 breast 14.3% | SF-268 CNS 63.9% | SF-295 CNS 80.8% | UACC-257 melanoma 45.2%
active: K-562 leukemia 4.66% | MALME-3M melanoma -24.9% | RXF 393 renal -77.8% | SF-539 CNS 1.56% | M14 melanoma -49.9%

CCN(C(=O)N1CCN(c2cc3c(cc2F)c(=O)c(C(=O)O)cn3C2CC2)CC1)c1nc(-c2ccccc2)cs1
active: MDA-MB-231 breast 5.26% | SF-295 CNS 8.29% | SF-539 CNS 8.47%
inactive: DU-145 prostate 27.1% | K-562 leukemia 13.8% | MALME-3M melanoma 22.1% | RXF 393 renal 19.7% | SF-268 CNS 25% | UACC-257 melanoma 74.1% | M14 melanoma 22.9%

Cc1nc2sc(C(=O)Nc3cccc4ccccc34)c(N)c2cc1C(=O)/C=C/c1ccccc1
inactive: K-562 leukemia 12% | MALME-3M melanoma 34% | UACC-257 melanoma 68.9%
active: DU-145 prostate -3.16% | MDA-MB-231 breast -16.2% | RXF 393 renal -87.2% | SF-268 CNS 9.83% | SF-295 CNS -30.7% | SF-539 CNS -20.1% | M14 melanoma -15.3%

COC(=O)c1c2c(c(C)[n+]([O-])c1C)C(=O)C(NCCN1CCOCC1)=CC2=O
active: MALME-3M melanoma -13.2%
inactive: DU-145 prostate 84.3% | K-562 leukemia 75.6% | MDA-MB-231 breast 70.8% | RXF 393 renal 96.3% | SF-268 CNS 79.3% | SF-295 CNS 82.7% | SF-539 CNS 89.5% | UACC-257 melanoma 48.4% | M14 melanoma 62.9%
